Bioassay records from PubChem BioAssay.
ULK1 primary – human ULK1 kinase inhibition, primary screen; O75385; AlphaScreen Atg13 phosphorylation by ULK1, luminescence; inhibition, % at 5.96 µM; 30,000 tested, 1.9% active; AID 1259251; in the data active means inhibition above about 43%;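 further: 0% = median of compound wells and 100% = no enzyme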
ASK1 inh – human ASK1 kinase inhibition, primary screen | AlphaScreen MKK6 phosphorylation by ASK1, luminescence | inhibition, % at 7.44 µM | 22,000 tested, 0.99% active | AID 1159602; in the data active means inhibition above about 35%;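 further: 0% = median of compound wells and 100% = no enzyme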
Starred values were filed as active, the others as inactive. The list is not random: actives were taken first. Their share in the collection is about 2.5%.

Results for Oc1ccc(Cl)cc1Cc1ccccc1 ?
ULK1 primary: -34

Results for COc1ccc(/C=C2/C(=N\O)C3CCN2CC3)cc1 ?
ULK1 primary: -7

What do the screens show for `COc1ccc(Cc2nccc3cc(OC)c(OC)cc23)cc1OC`?
ULK1 primary: 69*

What do the screens show for `CC[n+]1c(-c2ccccc2)c2cc(N)ccc2c2ccc(N)cc21`?
ULK1 primary: 62*

What do the screens show for `COc1ccc(CN2CCC[C@H]2c2nc3ccc(-c4ccncc4)cc3[nH]2)cc1` (tested in a mixture with another compound)?
ULK1 primary: 0; ASK1 inh: -1

How did Cc1ccc(C)c(C(O)CNC(C)C)c1 (configuration not stated) do in these assays?
ULK1 primary: 2

Results for CC12CCC(=O)C=C1CCC1C2CCC2(C)C(C(=O)O)CCC12 (configuration not stated) ?
ULK1 primary: 1

How did O=[N+]([O-])c1ccc(NCCCCNc2ccc([N+](=O)[O-])c3cccnc23)c2ncccc12 do in these assays?
ULK1 primary: -6

Results for CN(C)[C@@H]1C(=O)C(C(N)=O)=C(O)[C@@]2(O)C(=O)C3=C(O)c4c(O)cccc4[C@@](C)(O)[C@H]3[C@H](O)[C@@H]12 ?
ULK1 primary: 51*

What do the screens show for `CCC(Br)(CC)C(=O)NC(N)=O`?
ULK1 primary: 82*

Results for CN(CCN(C)C(C)(C)C)C(=O)C(O)(c1ccccc1)c1ccccc1 ?
ULK1 primary: -8

Results for CN1C[C@H](C(=O)N[C@]2(C)O[C@@]3(O)C4CCCN4C(=O)[C@H](Cc4ccccc4)N3C2=O)C=C2c3cccc4[nH]cc(c34)C[C@H]21 (some centres not stated) ?
ULK1 primary: 23

What do the screens show for `O=C(Nc1cccc(Cl)c1N1CCNCC1)c1ccc(Br)o1`?
ULK1 primary: 7; ASK1 inh: -1

What do the screens show for `O=C1OC(c2ccc(O)c(S(=O)(=O)O)c2)(c2ccc(O)c(S(=O)(=O)O)c2)c2c(Br)c(Br)c(Br)c(Br)c21`?
ULK1 primary: 64*

How did CCC(CO)NC(=O)[C@@H]1C=C2c3cccc4[nH]cc(c34)C[C@H]2N(C)C1 (some centres not stated) do in these assays?
ULK1 primary: 53*

How did COc1ccc(CCN2CCC(=O)CC2)cc1OC do in these assays?
ULK1 primary: -4

What do the screens show for `CCN1CCN(c2c(Cl)cccc2NC(C)=O)CC1`?
ULK1 primary: 0; ASK1 inh: 3

How did Nc1nc(/N=C/c2ccc(N(CCCl)CCCl)cc2)n[nH]1 do in these assays?
ULK1 primary: -6
